Anthrax LF prot = Bacillus anthracis LF protease inhibitors, primary screen, biochemical, multiplex microsphere, MLPCN library; multiplex microsphere protease cleavage assay; 360,000 tested, 0.12% active; Lethal factor (Bacillus anthracis), P15917; inhibition, % at 10 µM; also: plate controls were buffer without enzyme for full effect and enzyme alone for no effect
BoNT-A LC inh2 = BoNT/A light chain protease inhibitors, primary screen, biochemical, flow cytometry, MLPCN library | Botulinum neurotoxin type A light chain protease (Clostridium botulinum A str. ATCC 3502) | multiplex microsphere protease substrate cleavage | inhibition, % at 10 µM | 360,000 tested, 0.17% active | AID 588499, 2011; also: plate controls were buffer without enzyme for full effect and enzyme alone for no effect
VHR inh abs = VHR1 phosphatase inhibitors, primary screen, biochemical, absorbance, uHTS. 290,000 tested, 0.52% active. inhibition, % at 13.3 µM. recombinant VHR phosphatase, pNPP absorbance. Dual specificity protein phosphatase 3 (Homo sapiens), P51452; in the data active = inhibition above about 50%
Target sequence (P51452 whole entry, looked up): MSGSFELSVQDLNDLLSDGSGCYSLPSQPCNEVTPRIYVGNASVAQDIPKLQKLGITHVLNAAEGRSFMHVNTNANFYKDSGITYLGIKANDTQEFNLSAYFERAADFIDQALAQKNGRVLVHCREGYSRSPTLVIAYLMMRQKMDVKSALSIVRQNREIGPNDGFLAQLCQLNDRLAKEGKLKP
BoNT-F LC inh = BoNT/F light chain protease inhibitors, primary screen, biochemical, flow cytometry, MLPCN library | inhibition, % at 10 µM | Botulinum neurotoxin type F light chain protease (Clostridium botulinum) | 360,000 tested, 0.22% active | AID 588497, 2011 | Multiplex microsphere protease cleavage assay; in the data active = inhibition above about 35%, passing the limit was not always enough; inconclusive = no clear call, values can overlap the other calls; also: plate controls were buffer without enzyme for full effect and enzyme alone for no effect
MazF activator = activators of E. coli MazEF toxin-antitoxin RNase, primary screen, biochemical, fluorescence, uHTS; Endoribonuclease toxin MazF (Escherichia coli (strain K12)), P0AE70; FAM/BHQ RNA-DNA oligo cleavage fluorescence, 5 h; activation, % at 20 µM; 350,000 tested, 0.32% active; AID 504720, 2011; in the data active = activation above about 50%
Target sequence (P0AE70 whole entry, looked up): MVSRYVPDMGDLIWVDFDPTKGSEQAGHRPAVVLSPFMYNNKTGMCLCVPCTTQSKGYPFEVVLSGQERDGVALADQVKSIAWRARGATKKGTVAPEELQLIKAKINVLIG
Autofluor counter = counter-screen for toxin protease inhibitors: compound fluorescence; AID 624483; fluorescence intensity (no concentration beside the values); compound autofluorescence counterscreen, microsphere flow cytometry; stronger effect = higher value; 360,000 tested, 3.1% active; in the data active = fluorescence intensity above about 16000; inconclusive = no clear call, values can overlap the other calls
* marks the source's active call; other numbers are inactive results. The list is not random: actives were taken first. Their share in the collection is about 4.1%. Rule as the data show it, unless noted: active = inhibition above about 30%; inconclusive = no clear call, values can overlap the other calls; inactive = below that.

Screening CCCC(=O)C1=C(O)C(C(=O)OC)C(C)(C)CC1=Nc1ccc(C)cc1 (stereo not drawn) returned Anthrax LF prot -2.7, BoNT-A LC inh2 0.2, VHR inh abs 7.3, BoNT-F LC inh -9.8, MazF activator -0.4 and Autofluor counter 3386.
CCOc1cc(NS(=O)(=O)c2ccc(NC(C)=O)cc2)c(OCC)cc1NC(=O)C(C)C was read as Anthrax LF prot -7.8, BoNT-A LC inh2 3.2, VHR inh abs -14.0, BoNT-F LC inh 5.7, MazF activator -3.4 and Autofluor counter 20625*.
For Cc1ccc(C)c(N2CCN(C(=O)c3ccc(CS(=O)(=O)c4ccccc4C)o3)CC2)c1 the results were Anthrax LF prot 2.8, BoNT-A LC inh2 -0.4, VHR inh abs -1.3, BoNT-F LC inh 4.3, MazF activator -0.7 and Autofluor counter 9264.
Screening CCC1(C(N)=O)CC2C=CC1C2 (stereo not drawn) returned Anthrax LF prot -2.1, BoNT-A LC inh2 0.1, BoNT-F LC inh -2.1, MazF activator 5.6 and Autofluor counter 3870.
CC(=O)c1cccc(NC(=O)c2ccc(N(Cc3ccc(C)cc3)S(C)(=O)=O)cc2)c1 was read as Anthrax LF prot -2.1, BoNT-A LC inh2 -1.9, VHR inh abs -3.8, BoNT-F LC inh -1.2, MazF activator -6.6 and Autofluor counter 17101*.
For c1ccc(Cn2nnnc2-c2ccco2)cc1 the results were Anthrax LF prot 1.5, BoNT-A LC inh2 0.3, VHR inh abs 8.3, BoNT-F LC inh -0.3, MazF activator 2.5 and Autofluor counter 16264*.
`Cc1nn(-c2ccccc2)c(C)c1/C=N/NC(=O)c1cc(-c2ccc(Br)s2)[nH]n1` gave Anthrax LF prot -1.3, BoNT-A LC inh2 1.7, VHR inh abs -7.9, BoNT-F LC inh 1.7, MazF activator -8.2 and Autofluor counter 21752*.
For CCN(CC)c1ccc(NC(=O)Cn2nnc(-c3cccc(OC)c3OC)n2)c(C)c1 the results were Anthrax LF prot -1.3, BoNT-A LC inh2 -0.7, VHR inh abs 6.7, BoNT-F LC inh 0.8, MazF activator 1.4 and Autofluor counter 20991*.
Screening O=C(Nc1nccs1)C1CC(=O)N(c2ccccc2Cl)C1 (stereo not drawn) returned Anthrax LF prot 0.6, BoNT-A LC inh2 -1.0, VHR inh abs -0.5, BoNT-F LC inh 1.3, MazF activator 0.6 and Autofluor counter 23519*.
For O=C(NC1CCN(Cc2ccccc2)CC1)C1COc2ccccc2O1 (stereo not drawn) the results were Anthrax LF prot -3.3, BoNT-A LC inh2 0.6, VHR inh abs 23.8, BoNT-F LC inh -7.4, MazF activator 3.2 and Autofluor counter 4314.
Brc1cnc2nc(SC/C=C/c3ccccc3)[nH]c2c1 was read as Anthrax LF prot 5.6, BoNT-A LC inh2 1.8, VHR inh abs -3.1, BoNT-F LC inh inconclusive, MazF activator -6.1 and Autofluor counter 3188.
`CCOc1cc(/C=C(\C#N)c2[nH]nc(N)c2C#N)ccc1O` gave Anthrax LF prot 0.5, BoNT-A LC inh2 -1.8, VHR inh abs 23.2, BoNT-F LC inh -5.3, MazF activator 5.8 and Autofluor counter 23984*.
Screening CC(C)c1cccc(OCCCCN(C)C)c1 returned Anthrax LF prot -4.9, BoNT-A LC inh2 0.0, VHR inh abs -9.8, BoNT-F LC inh -3.3, MazF activator -1.1 and Autofluor counter 4746.
`CCOC(=O)c1c[nH]c2c(Cl)c(Cl)ccc2c1=O` gave Anthrax LF prot 3.9, BoNT-A LC inh2 0.2, VHR inh abs -9.9, BoNT-F LC inh 10.2, MazF activator 0.5 and Autofluor counter 3885.
`Cc1cc2c(C)cc(=O)oc2c2c1NCCC2` gave Anthrax LF prot -2.5, BoNT-A LC inh2 -6.3, VHR inh abs -7.0, BoNT-F LC inh -6.9, MazF activator 7.7 and Autofluor counter 25354*.
Screening Clc1ccc(-c2nnc(-c3ccccc3Cl)o2)cc1 returned Anthrax LF prot -5.6, BoNT-A LC inh2 -4.3, VHR inh abs -2.4, BoNT-F LC inh -6.3, MazF activator -5.1 and Autofluor counter 17061*.
Screening COc1cc(C2=NOC(C(=O)N3CCN(c4ccc(F)cc4)CC3)C2)cc(OC)c1OC (stereo not drawn) returned Anthrax LF prot -2.8, BoNT-A LC inh2 -2.6, VHR inh abs 27.0, BoNT-F LC inh -2.5, MazF activator -1.6 and Autofluor counter 17355*.
CC(C)NC(=S)N1CCN(Cc2ccc3c(c2)OCO3)CC1 was read as Anthrax LF prot -5.3, BoNT-A LC inh2 -0.6, VHR inh abs 7.6, BoNT-F LC inh -6.9, MazF activator 3.4 and Autofluor counter 4330.
For NC(=S)Nc1cc2ccccc2c2ccccc12 the results were Anthrax LF prot -2.7, BoNT-A LC inh2 inconclusive, VHR inh abs 28.7, BoNT-F LC inh -1.2, MazF activator -0.8 and Autofluor counter 19680*.
COc1ccccc1NS(=O)(=O)c1c(C(=O)N2CCCC2)c(C)n(C)c1C was read as Anthrax LF prot 0.4, BoNT-A LC inh2 -0.1, VHR inh abs 20.9, BoNT-F LC inh 6.4, MazF activator 5.0 and Autofluor counter 5519.
For CCOc1ccc2c(c1)c1nnc(SCC(=O)N3CCC(C)CC3)nc1n2C the results were Anthrax LF prot 1.6, BoNT-A LC inh2 -0.6, VHR inh abs -1.3, BoNT-F LC inh -12.4, MazF activator 3.5 and Autofluor counter 9172.
COc1ccc(-n2cccc2C=O)cc1OC was read as Anthrax LF prot -1.6, BoNT-A LC inh2 inconclusive, VHR inh abs 18.6, BoNT-F LC inh -2.5, MazF activator 7.5 and Autofluor counter 22117*.
CCOc1ccc(-c2nnn(CC(=O)NCc3ccco3)n2)cc1 was read as Anthrax LF prot -1.7, BoNT-A LC inh2 inconclusive, VHR inh abs -4.0, BoNT-F LC inh -1.8, MazF activator -9.1 and Autofluor counter 19976*.
`Cc1ccc(S(=O)(=O)N2CC(C)N(C(=O)N3CCOCC3)C2)cc1` (stereo not drawn) gave Anthrax LF prot 4.9, BoNT-A LC inh2 -1.4, VHR inh abs 6.4, BoNT-F LC inh 8.9, MazF activator 2.9 and Autofluor counter 3738.
`Cc1ncc(S(=O)(=O)c2ccccc2)c(-c2ccccc2)n1` gave Anthrax LF prot -4.7, BoNT-A LC inh2 -0.5, VHR inh abs 11.6, BoNT-F LC inh -1.9, MazF activator -4.3 and Autofluor counter 3353.
Screening CCOC(=O)c1oc2cccc(O)c2c1CN(Cc1ccccc1)C(C)=O returned Anthrax LF prot 0.6, BoNT-A LC inh2 inconclusive, VHR inh abs 18.8, BoNT-F LC inh -0.5, MazF activator 6.4 and Autofluor counter 20279*.
`O=C(Nc1ccc(N2CCCC2)cc1)c1cccc(F)c1` gave Anthrax LF prot -14.5, BoNT-A LC inh2 2.5, VHR inh abs -4.9, BoNT-F LC inh -32.7, MazF activator 1.0 and Autofluor counter 19303*.

Screening results from PubChem BioAssay.
